In ChEMBL document CHEMBL3433997, “St. Jude Leishmania screening dataset” (2016):

Columns and labels:
Type in all cases: functional
[1] = target: Solute carrier family 2, facilitated glucose transporter member 1 (Homo sapiens) (UniProt P11166); experiment: ST_JUDE_LEISH: Cytotoxicity at 2uM final concentration against transgenic Leishmania Mexicana promastigotes LmGLUT1 that are glucose transport deficient and complemented with the human glucose transporter GLUT1. Activity is measured by DNA content using SYBR green in vitro
[2] = target: Hexose transporter 1 (Plasmodium falciparum) (UniProt O97467); experiment: ST_JUDE_LEISH: Cytotoxicity at 2uM final concentration against transgenic Leishmania Mexicana promastigotes LmPfHT that are glucose transport deficient and complemented with the Plasmodium falciparum hexose transporter. Activity is measured by DNA content using SYBR green in vitro
[3] = target: Glucose transporter (Leishmania mexicana) (UniProt O61059); experiment: ST_JUDE_LEISH: Cytotoxicity at 2uM final concentration against transgenic Leishmania Mexicana promastigotes LmGT2 that are glucose transport deficient and complemented with the L. Mexicana glucose transporter 2. Activity is measured by DNA content using SYBR green in vitro

Sequence of Solute carrier family 2, facilitated glucose transporter member 1 (Homo sapiens) (P11166 whole entry): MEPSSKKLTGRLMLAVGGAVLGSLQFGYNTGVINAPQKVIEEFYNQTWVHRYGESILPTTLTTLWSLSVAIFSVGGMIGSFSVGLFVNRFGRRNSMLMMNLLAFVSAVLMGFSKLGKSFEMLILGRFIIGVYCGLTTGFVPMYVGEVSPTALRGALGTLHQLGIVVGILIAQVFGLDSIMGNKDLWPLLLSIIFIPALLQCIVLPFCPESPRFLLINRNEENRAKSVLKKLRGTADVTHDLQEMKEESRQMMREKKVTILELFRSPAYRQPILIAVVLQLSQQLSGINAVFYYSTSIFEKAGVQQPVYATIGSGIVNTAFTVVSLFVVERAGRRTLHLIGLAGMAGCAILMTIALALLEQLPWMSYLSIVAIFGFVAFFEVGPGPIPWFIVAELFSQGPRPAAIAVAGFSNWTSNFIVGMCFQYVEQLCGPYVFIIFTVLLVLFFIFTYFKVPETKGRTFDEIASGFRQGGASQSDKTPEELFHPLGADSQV

Row | SMILES | inhibition [1] | inhibition [2] | inhibition [3]
1 | COc1cc2nc(NCCn3nc(C)cc3C)nc(NCCc3ccccc3)c2cc1OC | -0.49% | 5.15% | 1.08%
2 | FC(F)(F)c1ccc2[nH]c(-c3ccc(-c4cccc(CN5CCN(c6ccncc6)CC5)c4)cc3)nc2c1 | 64.9% | 53.5% | 9.81%
3 | CCOc1ccc(Nc2nc(N)c3ccccc3n2)cc1 | 12.3% | 10.3% | 6.25%
4 | Cc1cc2c(cc1C(F)(F)F)N(C(=O)Nc1cc(C(=O)NC3CCN(Cc4ccccc4)C3)cc(C(F)(F)F)c1)CC2 (stereo not drawn) | 6.43% | 6.1% | 7.35%
5 | CCCc1ccc(NC(=O)c2ccc(CN3CCCN(CC4CCCCC4)CC3)cc2)cc1 | 2.9% | 7.86% | 5.46%
6 | CCCC(C)Nc1nc(C)cc(NCCC(=O)Nc2ccc(OC)cc2)n1 (stereo not drawn) | 1.95% | 0.08% | -0.58%
7 | CN(C)CCN(C)Cc1cccc(-c2ccc3c(Nc4cc(O)c(Cl)cc4F)ccnc3c2)c1 | 1.45% | -0.99% | -2.95%
8 | CC(C)(C)C(=O)N1CCN(c2ccc([N+](=O)[O-])c(NC3CC3)c2)CC1 | 2.03% | 2.58% | 2.27%
9 | CC(C)(C)c1ccc(CNC(=O)c2cc(CNC3CCNC3)ccc2O)cc1 (stereo not drawn) | 1.88% | 0.79% | 0.53%
10 | CC1(C)N=C(N)N=C(N)N1c1ccc(Cl)c(Cl)c1 | -1.25% | 0.49% | 3.04%
11 | O=C(c1cc(C(=O)Nc2ccccc2F)c(=O)n(-c2ccccc2F)c1)c1cc(Cl)ccc1O | 1.31% | -0.63% | -2.18%
12 | COc1cccc(CN(C(=O)Nc2ccccc2F)[C@H]2C[C@H]3C(=O)Nc4cc(F)ccc4C(=O)N3C2)c1 | 4.68% | 4.97% | 5.37%
13 | Cc1cccc2nc(-c3ccc(-c4cccc(CN5CCN(c6ccncc6)CC5)c4)s3)[nH]c12 | 4.03% | 2.05% | 0.33%
14 | Cc1cc(NC(=O)c2coc3cc(F)c(N4CC(C)N(C)C(C)C4)cc23)ccc1-n1ccnc1 (stereo not drawn) | 2.32% | 1.16% | -1.58%
15 | CCOc1ccc(N(CC)S(=O)(=O)c2cc(Br)cc3c2N(C(=O)C2CC2)CC3)cc1 | 2.96% | 2.04% | 1.74%
16 | Cc1ccc(O)cc1Nc1ccnc2cc(-c3csc(CNCCN4CCOCC4)n3)ccc12 | 1.41% | 0.86% | 1.37%

Row | SMILES | inhibition [1] | inhibition [2] | inhibition [3]
17 | CCc1cn2c3c(cc(C(=O)N[C@@H](Cc4ccccc4)[C@H](O)CNCc4ccccc4)cc13)N(C)S(=O)(=O)CC2 | -0.83% | -0.74% | 0.13%
18 | O=C(Nc1ccc(Cl)c(C(F)(F)F)c1)NC1CCN(CCCCCNC(=O)C2CC2c2ccc(Cl)c(Cl)c2)CC1 (stereo not drawn) | 7.55% | 9.26% | 6.43%
19 | CCCC/C=C(\Cl)c1ccc(O)c2c1C[C@H]1C[C@H]3[C@H](N(C)C)C(O)=C(C(N)=O)C(=O)[C@@]3(O)C(O)=C1C2=O | -0.21% | -1.57% | 0.16%
20 | COc1ccc(Nc2nccc(NCCNC(=O)Nc3cc(C)ccc3C)n2)cc1 | 11.1% | 9.29% | 1.38%
21 | COc1ccc(-c2cc(C(=O)Nc3ccc(CCCN(C)Cc4ccc(OC)c(OC)c4)cc3)c3ccccc3n2)cc1 | 13.6% | 2.41% | 1.44%
22 | O=C(COc1ccccc1Cc1ccccc1)Nc1cc(Cl)ccc1-n1cncn1 | 4.5% | 4.62% | 3.15%
23 | Cc1cc2c(NC(=O)NC3CCN(Cc4ccc(Cl)c(Cl)c4)CC3)cccc2cn1 | 0.94% | -0.05% | -3.37%
24 | Cc1c(Cn2ncc(N3CCC(N)CC3)c(Cl)c2=O)cccc1NC(=O)Nc1ccc(-c2ccccc2)cc1 | 3.52% | 4.24% | 5.11%
25 | O=c1cc(NCCCNCc2ccc(Cl)c(Cl)c2)[nH]c2cc(Cl)ccc12 | 2.05% | 3.29% | 2.73%
26 | O=C(Nc1cccc(CN2CCCN(Cc3cccc(O)c3)CC2)c1)c1ccc(-c2ccccc2)cc1 | -3.92% | -2.77% | -0.17%
27 | O=C(Nc1cccc(-c2cccc(F)c2)c1)C1CCN(Cc2ccc(O)cc2)CC1 | 2.54% | 2.14% | 2.19%
28 | CCc1cn(CCc2ccccc2)c2ccc(C(=O)N[C@@H](Cc3ccccc3)[C@H](O)CNC(C)(C)CCCC(C)C)cc12 | -1.76% | -1.07% | -2.99%
29 | COCCN1CCC(CNCC(C)(C)c2nc(-c3ccc(Cl)c(O)c3)c(-c3ccncc3)[nH]2)CC1 | 7.22% | 7.6% | 7.7%
30 | Cc1noc(C)c1C(=O)N1CCCC(c2[nH]c3c(C)cccc3c2-c2ccncc2)C1 (stereo not drawn) | 2.42% | 3% | 2%
31 | Cc1nc2ccc3ccc(CNc4ccc(C(=O)CC(CCC(=O)O)C(=O)O)cc4)cc3c2c(=O)[nH]1 (stereo not drawn) | -0.57% | -1.01% | -0.36%
